Only some compounds are listed: those with a hit (about 0.52% of all), similar ones and a draw of the others.
PINK1 modulator: modulators of PINK1 expression. hit rate 0.2% among 410,000. PINK1 immunofluorescence, high-content cytometry, 24 h. Potency, µM (top dose mostly 76.6 µM), actives largely listed as activators; active means well fitted activation curve with a large enough effect; inconclusive means small, poorly fitted or top-dose-only effect; cell line not stated here; further: nearly all actives have a fitted effect of over 65% in size
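Decision-based qHTS: stable cells, 24 h exposure to five compound concentrations, CCCP as control. Fixed cells stained for PINK1 plus nuclear, mitochondrial and cell markers, cytometer read.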
Epigenetic reg: epigenetic control regulation, reporter derepression. murine LDR cells, GFP reporter derepression, 30 h. Potency, µM (series often up to 53.9 µM), usual class: activators. hit rate 0.2% among 280,000. AID 1865; further: nearly all actives have a fitted effect of over 60% in size
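Murine LDR cells carrying a silenced, genomically integrated CMV-driven GFP reporter were exposed to compound for 30 hours at 37 C. After PBS washes, GFP-positive cells (20–120 um objects) were counted by laser-scanning microplate cytometry.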
Vif-A3G inh: inhibitors of Vif-APOBEC3G interaction. Q9HC16. HeLa A3G-eYFP + Vif (tagged APOBEC3G with the HIV-1 protein that degrades it), YFP fluorescence, overnight. Potency, µM (series often up to 46.1 µM), actives largely listed as inhibitors. hit rate 0.076% among 410,000; further: nearly all actives have a fitted effect of over 60% in size
Target sequence (Q9HC16 whole entry, looked up): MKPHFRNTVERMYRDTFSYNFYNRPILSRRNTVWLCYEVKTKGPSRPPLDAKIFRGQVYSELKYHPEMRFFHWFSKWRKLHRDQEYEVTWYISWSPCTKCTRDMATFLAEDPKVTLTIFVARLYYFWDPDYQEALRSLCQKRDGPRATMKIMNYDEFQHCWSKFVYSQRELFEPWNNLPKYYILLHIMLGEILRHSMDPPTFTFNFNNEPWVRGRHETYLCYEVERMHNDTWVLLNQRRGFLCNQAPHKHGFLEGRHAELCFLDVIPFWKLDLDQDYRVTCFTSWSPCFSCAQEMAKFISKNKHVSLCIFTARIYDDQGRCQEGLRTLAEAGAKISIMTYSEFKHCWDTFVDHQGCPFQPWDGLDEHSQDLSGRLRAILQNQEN
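Read-out is eYFP fluorescence (Ex 488/Em 500-530) from Vif-expressing HeLa A3G-eYFP cells; more signal means A3G escaped Vif-mediated degradation. Cells plated overnight, compound pinned in, incubated overnight at 37 deg C.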
Vif-A3F inh: Vif-A3F binding inhibition; HeLa A3F-eYFP + Vif (tagged APOBEC3F with the HIV-1 protein that degrades it), YFP fluorescence increase; Potency, µM (top dose mostly 46.1 µM); AID 602313; hit rate 0.2% among 390,000; further: nearly all actives have a fitted effect of over 65% in size
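HeLa cells stably expressing A3F-eYFP plus Vif, plated and incubated overnight at 37 deg C, then exposed to compounds overnight at 37 deg C. Blocked degradation read as raised yellow fluorescence (Ex 488/Em 500-530).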
Hits are given with their value; - = inactive; ? = inconclusive; . = no result given. Unless noted, the call rests on the fitted dose curve; in most records, active means well fitted curve in the direction sought with a large enough effect; inconclusive means small, poorly fitted or top-dose-only effect, or another doubt; inactive means no such curve, though single readings can be large; an effect the other way counts as inactive or inconclusive.

SMILES | PINK1 modulator | Epigenetic reg | Vif-A3G inh | Vif-A3F inh
CCOC(=O)Cc1nnc2c(Nc3ccc(Cl)cc3)nc3nonc3n12 | 45µM | - | - | -
Oc1[nH]c2ccccc2c1N=Nc1nncc2ccccc12 | - | - | - | -
O=C(C(=O)N1CCCCCC1)c1c[nH]c2ccccc12 | - | . | - | -
CCN(CC)C(=O)[C@H]1C[C@H](CC(=O)NCC23CC4CC(CC(C4)C2)C3)C(=O)N2CCc3c([nH]c4ccc(Cl)cc34)[C@]12C | ? | . | - | -
COC(=O)Cn1c(C)c(/C=C/c2cc[n+](C)cc2)c2ccccc21 | - | . | ? | 11.2µM
CCC1C(=O)NCCN1Cc1ccc2c(c1)CN(Cc1cc(OC)c3c(c1)OCO3)CCO2 (stereo not given) | - | . | . | .
COCCCn1c(=O)/c(=C\c2ccc(OC(F)F)c(OC)c2)s/c1=C(/C#N)C(N)=O | - | ? | - | -
CCCc1sc(N/N=C/c2ccccn2)nc1-c1ccc(F)cc1 | 12.6µM | - | - | -
CCCCCCCC[n+]1cccc2c3ccccc3ccc21 | 25µM | - | - | -
O=C(CCN1C(=O)/C(=C/C=C/c2ccccc2)SC1=S)Nc1ccccn1 | - | 14.1µM | - | ?
N#C/C(=N\Nc1cccc(C(F)(F)F)c1)C(=O)c1ccsc1 | 11µM | - | - | -
CC(=O)N1CCC[C@H]1C(=O)NCC1Cc2cc(-c3cccc(OC(F)(F)F)c3)ccc2O1 (stereo not given in full) | - | . | . | .
CCN(CC)c1ccc2cc(-c3nnc(Nc4ccc(C)cc4)s3)c(=O)oc2c1 | - | 0.1µM | - | -
Cc1ccc(CNc2nc(CN3CCSCC3)nc3ccccc23)o1 | - | . | . | .
Cc1cccc2nc(CNC(=O)CN3Cc4cc(Cl)ccc4OC(C)C3)cn12 (stereo not given) | - | . | . | .
COC(=O)[C@@H]1C[C@@H](NC(=O)c2cccc3c(C)c(C)[nH]c23)CN1Cc1cccc2ccccc12 | - | . | . | .
COc1cc(Nc2nc3ccccc3n3nnnc23)cc(OC)c1OC | - | ? | ? | 6.31µM
O=C(NNC(=S)NC(=O)c1ccccc1[N+](=O)[O-])c1ccccc1O | 28.2µM | - | - | -
CC(C)(C)c1ccc(OCC(=O)Nc2ccc3c4c(cccc24)C(=O)NC3=O)cc1 | - | - | - | 12.6µM
COCC1CCCN(Cc2ccc3c(c2)CN(C(=O)c2cccnc2OC)CCO3)C1 (stereo not given) | - | . | . | .
O=C(Nc1ccccc1)c1ccc(NCCc2ccccc2)c([N+](=O)[O-])c1 | ? | 12.6µM | - | ?
CSc1nnc(CNC(=O)c2cccc3ccccc23)n1-c1ccccc1C | - | . | . | .
COCCCn1c(=O)/c(=C\c2ccccc2OC(F)F)s/c1=C(/C#N)C(N)=O | 35.5µM | ? | - | ?
Cc1ccc(C)c(NC(=O)c2ccccc2O)c1 | 15.8µM | - | - | -
Cc1nn(C)cc1/C=N/NC(=S)Nc1ccccc1 | - | 3.98µM | - | -
SMILES | PINK1 modulator | Epigenetic reg | Vif-A3G inh | Vif-A3F inh
Cc1oc(-c2ccccc2NC(=O)c2ccsc2)nc1CN(C)Cc1ccc2c(c1)CCCN2C | - | . | . | .
COC(=O)c1ccc(C(=O)NCC2Cc3cc(F)cc(-c4cncnc4)c3O2)cc1 (stereo not given) | - | . | . | .
COc1cc(=O)n2c(c1C(=O)NCc1ccco1)CCN(Cc1ccc(F)cc1Cl)CC2 | - | . | . | .
CCN(Cc1ccccc1)S(=O)(=O)c1ccc(S(=O)(=O)N(Cc2ccccn2)Cc2ccco2)cc1 | 11.2µM | - | - | -
Cc1cc(CNC(=O)c2cnn(-c3nccc(-c4ccc5c(c4)OCO5)n3)c2C2CC2)on1 | - | . | . | .
COc1cc(N2CCCC2)c(OC)cc1/C=C(/C#N)c1ccc(F)cc1 | - | 14µM | 10µM | 10µM
N#CCSc1ccccc1NC(=O)COC(=O)CCNC(=O)c1ccc([N+](=O)[O-])cc1 | - | . | - | 22.4µM
Cc1ccc(-c2cc(C(=O)NCc3cnn(C)c3)c3cc(Br)ccc3n2)cc1 | ? | - | - | -
COc1cc(N2CCCC2)c(OC)cc1/C=C(/C#N)c1ccc(Br)cc1 | - | 3.2µM | ? | 4µM
COc1ccccc1C1CN(Cc2cccnc2)Cc2ccccc2O1 (stereo not given) | - | . | . | .
Cn1cccc1/C=C1\SC(=O)N(c2ccc(O)cc2)C1=O | - | ? | ? | 25.1µM
CC(C)(C)c1ccc(N/N=C(\C#N)S(=O)(=O)C(C)(C)C)cc1 | 39.8µM | - | - | -
O=C(CCNC(=O)c1ccc([N+](=O)[O-])cc1)Nc1ccccc1N1CCCC1 | - | . | - | -
Cc1oc(-c2ccccc2NC(=O)C2CCC2)nc1CNC(=O)c1ccccn1 | - | . | . | .
CCOC(=O)N1CCN(Cc2ccc3c(c2)CN(C(=O)c2cc(-c4ccccc4)no2)CCO3)CC1 | - | . | . | .
C/C(=N/N=C(\C)c1ccccc1O)c1ccccc1O | 32µM | . | - | 18µM
Cc1cccc(-c2cnc(C)nc2C2CCCN(C(=O)c3cccc(Cn4cccn4)c3)C2)c1 (stereo not given) | - | . | . | .
COc1cc2c3nnc(-c4ccc(F)cc4)c-3cn(Cc3cccc(F)c3)c2cc1OC | ? | 7.08µM | 7.94µM | 6.31µM
COCC1CCCN(Cc2ccc3c(c2)CN(C(=O)c2cc(-c4ccccc4)n[nH]2)CCO3)C1 (stereo not given) | - | . | . | .
CC(=O)c1ccc2cccc3c2c1N=CN3C | . | - | 12.6µM | ?
CCN1/C(=C\C=C(C(C)=O)C(C)=O)Sc2ccccc21 | ? | - | 22.4µM | 22.4µM
Cc1cc(/C=C\c2ccc3cc(N(C)C)ccc3[n+]2C)c(C)n1-c1ccccc1 | ? | - | 7.1µM | 3.2µM
COc1ccc(OC)c(NC(=O)Cn2cnc3onc(-c4ccc(Cl)cc4)c3c2=O)c1 | - | - | 1.3µM | -
CCc1cc2c(N=Nc3c(O)[nH]c4ccccc34)ncnc2s1 | ? | 22µM | - | ?
CCCC(=O)Nc1ccc(NC(=O)c2ccco2)c(OC)c1 | 3.55µM | - | - | -
SMILES | PINK1 modulator | Epigenetic reg | Vif-A3G inh | Vif-A3F inh
Cc1cccc(CNC(=O)c2cnn(-c3ncc4c(n3)-c3ccccc3CC4)c2C2CC2)n1 | - | . | . | .
S=C(Nc1ccccc1)Nc1nccs1 | - | 12.6µM | - | -
COc1ccc(-n2c(-c3ccccc3)nnc2-c2ccc(Cl)cc2)cc1 | - | - | - | -
CCN(CC)c1ccc2cc(-c3nc(-c4ccccc4)no3)c(=O)oc2c1 | - | 14µM | - | ?
Cc1ccc(CNC(=O)c2ccc3c(c2)NC(=O)C(CS(=O)(=O)Cc2cccc(C)c2)N3)cc1 (stereo not given) | - | ? | - | 22µM
CCOC(=O)/C(C#N)=C(C)/C=C1\Sc2ccccc2N1CC | ? | ? | - | ?
CC1(C)Cc2nc3sc4c(=O)n(CC(=O)NCc5ccco5)cnc4c3cc2CO1 | 11.2µM | - | ? | -
COc1cc2c3nnc(-c4ccc(F)cc4)c-3cn(Cc3ccc(C)cc3)c2cc1OC | ? | 6.31µM | ? | -
CC(C)N(C(=O)[C@H]1C[C@H](CC(=O)NCC23CC4CC(CC(C4)C2)C3)C(=O)N2CCc3c([nH]c4ccc(Cl)cc34)[C@]12C)C(C)C | 35.5µM | . | - | ?
C=CCN1C(=O)/C(=C2/Sc3ccc(OC)cc3N2C)SC1=Nc1ccccc1 | - | ? | - | -
CN(C)c1ccc(/C=C/c2ccc3ccccc3[n+]2[O-])cc1 | - | . | ? | .
CCC(=NN=C(CC)c1ccccc1O)c1ccccc1O | - | . | - | -
COc1cccc(CN(C)C(=O)c2cnn(-c3ncc4c(n3)-c3ccccc3CCC4)c2C)c1 | - | . | . | .
